The record followed here is PubChem BioAssay (NCATS).

Each structure is given as a SMILES string. Results filed as inconclusive are left out. A number with no mark means an inactive call. Calls of active or inactive are those of the source. Unless noted, calls come from the whole dose curve; as a rule, active = well fitted curve in the direction sought with a large enough effect; inconclusive = small, poorly fitted or top-dose-only effect, or another doubt; inactive = no such curve, though single readings can be large; an effect the other way counts as inactive or inconclusive.

The target in test [1] is Luciferin 4-monooxygenase (Photinus pyralis) (UniProt P08659). Description: Biochemical firefly luciferase enzyme assay for NPC (AID 624030).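 Note: purified P. pyralis luciferase at 10 nM with luciferin and ATP substrate; 0% = DMSO and -100% = full luciferase inhibition by PTC124 control; nearly all actives have a fitted effect of over 70% in size.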 An outline of the steps: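 Direct inhibition of firefly luciferase enzyme (10 nM final, 50 mM Tris Acetate) assessed by luminescence within 5 minutes. Percent activity scaled between DMSO and PTC124 positive control, with concentration-effect curves classified by fit quality and response.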

Test [2] has as its target Ubiquitin carboxyl-terminal hydrolase 1 (Homo sapiens) (UniProt O94782). As to the kind of experiment: Inhibitors of USP1/UAF1: Pilot qHTS (AID 504865).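 Note: rhodamine fluorescence freed from ubiquitin-rhodamine substrate followed over time; top concentration of the series differs between compounds; % is set by controls: 0 for no effect and ±100 for the full control effect; nearly all actives have a fitted effect of over 35% in size.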 The gist of the method: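 USP1/UAF1 complex at 1 nM preincubated 15 min at room temperature with compound, then Ub-Rho substrate added at 150 nM final. Fluorescence (480/540 nm) read kinetically in 50 mM HEPES pH 7.8, 0.5 mM EDTA, 1 mM TCEP, 0.1 mg/ml BSA, 0.01% Tween-20.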
In general terms: In qHTS, concentration-response curves come from the screen itself.

Test [3] has as its target Cytochrome P450 2C9 (Homo sapiens) (UniProt P11712). Description: qHTS Assay for Inhibitors and Substrates of Cytochrome P450 2C9 (AID 883). For activity change, negative = inhibition: % is set by controls: 0 for no effect and ±100 for the full control effect. Note: nearly all actives have a fitted effect of over 60% in size. Note: potency is the fitted concentration of half-maximal effect. An outline of the steps: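 Turnover of Luciferin-H (100uM, KM) by 10nM human CYP2C9 was measured over 60 min at 37C with NADPH regeneration; inhibitors and some substrates reduce luminescence. Data normalized to sulphaphenazole 57uM.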

Test [4] concerns the target Cytochrome P450 3A4 (Homo sapiens) (UniProt P08684). As to the kind of experiment: qHTS Assay for Inhibitors and Substrates of Cytochrome P450 3A4 (AID 884). For activity change, negative = inhibition: % is set by controls: 0 for no effect and ±100 for the full control effect. Note: nearly all actives have a fitted effect of over 50% in size. Note: potency is the fitted concentration of half-maximal effect. The gist of the method:
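20 nM human CYP3A4 with 25 uM Luciferin-PPXE (at KM) in 200 mM KPO4, preincubated 10 min with compound; NADPH regeneration started a 60 min RT reaction. Luciferin detected by luminescence, normalized to 57 uM ketoconazole as full inhibition.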

In test [5] the target is ATP-dependent 6-phosphofructokinase (Trypanosoma brucei brucei) (UniProt O15648). Description: qHTS Assay to Find Inhibitors of T. brucei phosphofructokinase: hit validation (AID 492961).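 Note: luminescence reports ADP formed as PFK phosphorylates fructose-6-phosphate with ATP; % is set by controls: 0 for no effect and ±100 for the full control effect.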 An outline of the steps:
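Measures ADP output of PFK (1.25 nM) at 0.1 mM ATP, 0.5 mM F6P, pH 8.0 TEA buffer with 5 mM MgCl2. No-enzyme wells define full inhibition; uninhibited enzyme wells define zero.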

Test [6] is described as follows: S16 Schwann cell viability assay (CellTiter-Glo assay) (AID 624031).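 Note: native untransfected S16 rat Schwann cells; cellular ATP luminescence as a viability measure; plate controls were DMSO-treated cells for no effect and cell-free wells for full effect; nearly all actives have a fitted effect of over 70% in size.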 An outline of the steps: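 Cells were seeded at 500-750 per well in phenol red-free DMEM with 10% FBS and left overnight. Compounds or DMSO were pinned in, incubation ran 24 h at 37 °C/5% CO2, then CellTiter-Glo reagent was added and luminescence measured.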
On the technique in general: In ATP-based viability assays light output follows the ATP content of the culture.

Test [7] in a line: S16 Schwann cell PMP22 intronic element beta-lactamase assay (AID 624044; calls by dose curve;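 note: 0% = DMSO and -100% = potassium clavulanate positive control; nearly all actives have a fitted effect of over 15% in size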). An outline of the steps: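 Rat S16 Schwann cells with beta-Lac driven by a PMP22 intronic element, compound-treated 24 h at 37 °C. LiveBLAzer FRET B/G read: 460 nm normalized to potassium clavulanate vs DMSO; 535 nm FRET as viability; concentration-effect curves classified.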
Test [8] in a line: qHTS profiling for inhibitors of Plasmodium falciparum proliferation (AID 504749).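 For activity, negative = inhibition: 0% = DMSO vehicle and full inhibition = artemisinin control.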 For all read-outs here: nearly all actives have a fitted effect of over 60% in size. Note: potency is the fitted concentration of half-maximal effect. The settings on record: P. falciparum in erythrocytes, SYBR Green DNA, 72 h; for activity, negative = inhibition: at 28.7 µM (top of the series). The gist of the method: (§1)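 Infected RBCs, 0.3% parasitemia/2.5% Hct final; cpd 72 h, 37 C, 5% CO2; lysis buffer with saponin/triton/SYBR Green I, o/n RT dark; FI 485/535; norm. to artemisinin (0.29 uM) and DMSO.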

A further test has as its system 3D7. The description is as above. The settings on record: P. falciparum in erythrocytes, SYBR Green DNA, 72 h; series mostly up to 28.7 µM. The gist of the method:
as §1

A further test has as its system CP191. Described as above. The settings on record: P. falciparum in erythrocytes, SYBR Green DNA, 72 h; series mostly up to 28.7 µM. An outline of the steps: as §1
Another test relates to CP237. Described as above. To be noted: P. falciparum in erythrocytes, SYBR Green DNA, 72 h; series mostly up to 28.7 µM. An outline of the steps:
as §1

The next test deals with CP250. The description is as above. The settings on record: P. falciparum in erythrocytes, SYBR Green DNA, 72 h; series mostly up to 28.7 µM. The gist of the method: as §1
For a further test, the system named is CP252. The description is as above. To be noted: P. falciparum in erythrocytes, SYBR Green DNA, 72 h; series mostly up to 28.7 µM. An outline of the steps:
as §1

A further test has as its system DFO2036. Described as above. To be noted: P. falciparum in erythrocytes, SYBR Green DNA, 72 h; series mostly up to 28.7 µM. An outline of the steps:
as §1

Another test deals with Dd2. Described as above. To be noted: P. falciparum in erythrocytes, SYBR Green DNA, 72 h; series mostly up to 28.7 µM. An outline of the steps: as §1
The test system of a further test is FAB9. The test is described as above. The settings on record: P. falciparum in erythrocytes, SYBR Green DNA, 72 h; series mostly up to 28.7 µM. The gist of the method:
as §1

The test system of a further test is HB3. Described as above. The settings on record: P. falciparum in erythrocytes, SYBR Green DNA, 72 h; series mostly up to 28.7 µM. The gist of the method:
as §1

In another test the test system is PC49. The description is as above. To be noted: P. falciparum in erythrocytes, SYBR Green DNA, 72 h; series mostly up to 28.7 µM. The gist of the method:
as §1

Luciferin 4-monooxygenase (Photinus pyralis), sequence (P08659 whole entry, looked up): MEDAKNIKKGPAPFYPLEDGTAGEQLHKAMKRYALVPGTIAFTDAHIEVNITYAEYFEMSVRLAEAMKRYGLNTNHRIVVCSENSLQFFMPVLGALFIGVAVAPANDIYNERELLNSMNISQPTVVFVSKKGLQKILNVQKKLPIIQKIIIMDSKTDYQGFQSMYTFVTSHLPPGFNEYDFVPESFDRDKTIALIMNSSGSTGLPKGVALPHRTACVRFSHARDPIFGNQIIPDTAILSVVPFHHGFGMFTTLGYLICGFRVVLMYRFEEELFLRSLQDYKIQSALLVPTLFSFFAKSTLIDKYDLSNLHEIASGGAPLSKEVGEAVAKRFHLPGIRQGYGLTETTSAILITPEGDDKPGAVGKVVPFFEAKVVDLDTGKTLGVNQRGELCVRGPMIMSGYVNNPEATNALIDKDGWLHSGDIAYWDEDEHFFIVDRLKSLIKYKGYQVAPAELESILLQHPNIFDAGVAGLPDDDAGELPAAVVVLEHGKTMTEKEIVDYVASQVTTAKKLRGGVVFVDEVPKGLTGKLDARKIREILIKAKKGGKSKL
Cytochrome P450 2C9 (Homo sapiens), sequence (P11712 whole entry, looked up): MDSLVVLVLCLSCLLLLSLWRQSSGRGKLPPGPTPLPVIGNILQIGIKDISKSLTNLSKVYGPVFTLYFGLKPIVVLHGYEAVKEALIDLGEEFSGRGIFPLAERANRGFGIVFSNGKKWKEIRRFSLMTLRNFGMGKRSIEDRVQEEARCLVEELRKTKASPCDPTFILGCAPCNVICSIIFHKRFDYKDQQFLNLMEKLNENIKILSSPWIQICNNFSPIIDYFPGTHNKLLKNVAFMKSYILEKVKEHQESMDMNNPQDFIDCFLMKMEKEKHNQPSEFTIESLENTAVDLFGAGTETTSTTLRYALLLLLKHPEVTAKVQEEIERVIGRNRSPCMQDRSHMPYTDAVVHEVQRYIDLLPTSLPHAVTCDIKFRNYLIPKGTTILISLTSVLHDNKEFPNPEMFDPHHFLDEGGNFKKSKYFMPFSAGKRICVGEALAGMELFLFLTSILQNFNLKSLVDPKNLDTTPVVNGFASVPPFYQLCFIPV
ATP-dependent 6-phosphofructokinase (Trypanosoma brucei brucei), sequence (O15648 whole entry, looked up): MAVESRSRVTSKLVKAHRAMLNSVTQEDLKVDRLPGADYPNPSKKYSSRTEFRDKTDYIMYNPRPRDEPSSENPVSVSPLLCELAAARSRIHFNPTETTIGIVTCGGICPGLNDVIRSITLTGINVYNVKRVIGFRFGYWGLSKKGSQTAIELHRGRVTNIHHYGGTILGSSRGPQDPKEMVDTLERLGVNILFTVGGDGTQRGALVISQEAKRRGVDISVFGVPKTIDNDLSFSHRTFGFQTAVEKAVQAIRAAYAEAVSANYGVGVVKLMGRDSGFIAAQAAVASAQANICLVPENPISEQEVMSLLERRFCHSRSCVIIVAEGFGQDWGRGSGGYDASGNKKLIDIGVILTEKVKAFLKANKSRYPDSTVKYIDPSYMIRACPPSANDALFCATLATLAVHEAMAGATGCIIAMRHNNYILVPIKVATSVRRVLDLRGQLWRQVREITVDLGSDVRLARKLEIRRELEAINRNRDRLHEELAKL
Ubiquitin carboxyl-terminal hydrolase 1 (Homo sapiens), sequence (O94782 whole entry, looked up): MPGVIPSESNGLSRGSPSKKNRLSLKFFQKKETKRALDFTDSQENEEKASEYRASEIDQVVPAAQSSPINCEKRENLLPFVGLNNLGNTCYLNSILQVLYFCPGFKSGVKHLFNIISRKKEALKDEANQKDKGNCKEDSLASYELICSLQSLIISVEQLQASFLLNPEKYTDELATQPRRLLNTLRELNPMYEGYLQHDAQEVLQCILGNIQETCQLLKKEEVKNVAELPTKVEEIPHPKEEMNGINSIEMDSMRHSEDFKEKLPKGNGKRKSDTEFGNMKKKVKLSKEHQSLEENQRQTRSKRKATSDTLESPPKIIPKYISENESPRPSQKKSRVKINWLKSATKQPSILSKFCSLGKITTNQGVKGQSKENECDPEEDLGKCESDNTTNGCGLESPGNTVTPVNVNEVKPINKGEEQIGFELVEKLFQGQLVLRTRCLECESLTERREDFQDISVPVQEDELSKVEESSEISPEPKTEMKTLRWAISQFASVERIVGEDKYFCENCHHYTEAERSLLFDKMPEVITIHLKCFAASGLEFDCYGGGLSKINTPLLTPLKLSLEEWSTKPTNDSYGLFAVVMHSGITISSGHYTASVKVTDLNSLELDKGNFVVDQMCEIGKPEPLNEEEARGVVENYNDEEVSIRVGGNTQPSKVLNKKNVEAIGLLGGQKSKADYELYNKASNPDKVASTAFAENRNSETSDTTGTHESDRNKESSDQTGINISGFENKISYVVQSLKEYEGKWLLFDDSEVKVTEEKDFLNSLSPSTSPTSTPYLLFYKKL
Cytochrome P450 3A4 (Homo sapiens), sequence (P08684 whole entry, looked up): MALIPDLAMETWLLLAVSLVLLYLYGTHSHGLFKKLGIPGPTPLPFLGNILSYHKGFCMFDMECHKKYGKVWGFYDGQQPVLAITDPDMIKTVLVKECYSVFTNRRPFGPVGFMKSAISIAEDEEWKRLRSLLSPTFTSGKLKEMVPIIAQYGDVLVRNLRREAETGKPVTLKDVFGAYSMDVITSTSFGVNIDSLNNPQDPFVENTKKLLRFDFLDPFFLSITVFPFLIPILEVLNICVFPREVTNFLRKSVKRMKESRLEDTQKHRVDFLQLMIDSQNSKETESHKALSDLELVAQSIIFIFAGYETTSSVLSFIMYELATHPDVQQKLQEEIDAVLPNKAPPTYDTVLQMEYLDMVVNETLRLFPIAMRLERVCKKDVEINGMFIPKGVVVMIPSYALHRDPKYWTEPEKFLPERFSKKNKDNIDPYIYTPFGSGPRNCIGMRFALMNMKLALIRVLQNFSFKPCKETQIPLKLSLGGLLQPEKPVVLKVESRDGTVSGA

Turning to `Cc1ccc(O)cc1` (tested in a mixture with another compound), the call in [1] was inactive.
With `CC[C@@H]1CN2CCc3cc(OC)c(OC)cc3[C@H]2C[C@@H]1C[C@@H]1NCCc2cc(O)c(OC)cc21`, in [2], the Potency entry was “inactive”.
In the case of `NNc1c(C(N)=O)c2c(N)ncnc2n1[C@@H]1O[C@H](CO)[C@@H](O)[C@@H]1O`, in [3], the activity change, negative = inhibition was -2.73% [at 11.4 µM].
Take `C[C@H]1CC[C@@]2(NC1)O[C@@H]1C[C@@H]3[C@@H]4CC=C5C[C@@H](O)CC[C@]5(C)[C@@H]4CC[C@]3(C)[C@H]1[C@@H]2C`: the activity change, negative = inhibition in test [4] is 33.7% [at 11.4 µM].
On to `O=C(O)CN1CCN(CC(=O)O)CC(=O)[O][Hg][O]C(=O)C1`, for which the Potency in test [3] is 1.26 µM (active).
On to `CSC([N-]/N=C/c1cccc(C)n1)=[S]=[Cu].CS[C@H]([S-])[N-]/N=C/c1cccc(C)n1`, for which the results for the Potency in [3] and in test [4] were 0.251 µM (active) and 3.98 µM (active), respectively.
For `C[C@@H]1O[C@@H](O[C@H]2C[C@@H](O)[C@@]3(CO)[C@H]4[C@H](O)C[C@]5(C)[C@@H](C6=CC(=O)OC6)CC[C@]5(O)[C@H]4CC[C@@]3(O)C2)[C@@H](O)[C@H](O)[C@H]1O`, the result in test [5], in test [1], in [6] and in test [7] was inactive. Further, the Potency result (in test [2]; in the test on 3D7; with CP191; with CP237; with CP250; in the test with CP252) was “inactive” throughout. For the same molecule, the Potency result in the test on DFO2036, in the test on Dd2, with FAB9, with HB3 and in the test on PC49 was “inactive” in each case. The values for the activity, negative = inhibition in [8] (parasite line A) and in test [8] (parasite line B) were -4.19% and 10.7%, respectively.
For `COc1ccc(C[C@@H]2NC[C@H](O)[C@@H]2OC(C)=O)cc1`, the Potency entry in test [2] was “inactive”.
In the case of `C[C@@H](Cc1ccc(O)cc1)NC[C@@H](O)c1cc(O)cc(O)c1`, the call in test [5], in test [1], in [6] and in test [7] was inactive. Moreover, the Potency result (in [2]; in the test on 3D7; in the test with CP191; in the test with CP237; in the test with CP250; in the test on CP252) was “inactive” throughout. Besides, the Potency result with DFO2036, in the test with Dd2, in the test on FAB9, with HB3 and in the test with PC49 was “inactive” in each case. For the same molecule, the activity, negative = inhibition in [8] (parasite line A) was 13.4%; in test [8] (parasite line B) it was 5.16%.
As to `C=C[C@@H]1CN2CC[C@H]1C[C@H]2[C@H](O)c1ccnc2ccccc12`, the result in test [5], in test [1], in test [6] and in [7] was inactive. Besides, in test [2], the Potency entry is “inactive”. The Potency in test [8] (parasite line A) was 0.0891 µM (active); in test [8] (parasite line B), 0.1 µM (active); in the test with 3D7, 0.158 µM (active); with CP191, 0.501 µM (active); in the test with CP237 it was 1.12 µM (active); with CP250, 1.58 µM (active). The Potency in the test on CP252 is 1.12 µM (active); in the test with DFO2036 it was 0.355 µM (active); with Dd2, 0.891 µM (active); in the test with FAB9 it was 0.112 µM (active); in the test on HB3, 0.224 µM (active); in the test on PC49, 0.891 µM (active).
